The whole screen tested about 69,000 compounds, of which about 8,600 (12%) showed an effect of 50% or more. For the sample, strong results were picked, then their nearest neighbours and some compounds at random.
System: Plasmodium berghei
Experiment: Screen against P. berghei liver stage (PbLuc), transformed with Luciferase, at 10uM
Assay type: functional, HepG2
Conditions: tested at 10 uM

SMILES | INHIBITION [%]
O=C(C1CC1)N1CCCN(c2ncnc3c2CCNCC3)CC1 | -20.6
Cc1cnn(CC2CCCN2c2ncnc3ccccc23)c1 (configuration not stated) | 75.9
CC(C)Oc1ccc(NCc2ccc([S+](C)[O-])cc2)c(F)c1 (configuration not stated) | 93.1
Cn1ccnc1CNC(=O)N(CCCO)C1CCc2ccccc21 (configuration not stated) | 8.05
CC(=O)N1CC(C)CN(Cc2ccon2)c2ccccc21 (configuration not stated) | 18
Cc1nnc(SCC(=O)NCc2ccc3c(c2)CCC(=O)N3)n1C | 58.2
CSCc1cc(F)ccc1CNC(=O)N1CCCC(CO)C1 (configuration not stated) | 78.3
CC(C)CSCCCNC(=O)C1CCOC1 (configuration not stated) | 33.7
CC(=O)N1CCC(Cc2cnc(-c3c(C)n[nH]c3C)cn2)CC1 | 1.5
O=C(O)c1cc(S(=O)(=O)Nc2ccccc2)cc2c1OCCO2 | 31.8
Cc1ncc(C(=O)N2CCOC(C(=O)N3CCCCCC3)C2)c(C)n1 (configuration not stated) | 35.1
N#Cc1cccc(OCCN2CCCC2C(=O)NC2CC2)c1 (configuration not stated) | -3.21
Cc1ccc(S(=O)(=O)Nc2ccc(N3CCSCC3)c(C(=O)O)c2)s1 | 43.9
Cc1nn(C)c(Cl)c1C1CCCN1C(=O)c1cccc(C#N)c1 (configuration not stated) | -38.7
CCn1ncc(CN2C[C@@H]3CCCN3C[C@@H]2CCSC)c1C | 46
Cc1ccc(CNCC2CCCN2c2cccnn2)s1 (configuration not stated) | -19.9
O=C(NCC1CCOCC1)c1cc(-c2cccnc2)c2cnccc2n1 | -4.87
CCN1CC2(CCC1=O)CCN(Cc1cccc(OC(F)F)c1)CC2 | -9.39
CCN(CCO)Cc1cn(-c2cccc(F)c2)nc1-c1ccc(C)o1 | 25.7
COCC1CN(Cc2ccc(C)o2)Cc2nnn(C)c21 (configuration not stated) | -102
OCCC1CN(c2ncnc3[nH]cnc23)CCN1Cc1ccccc1F (configuration not stated) | 10.3
Cc1nn(C)c(N(C)C)c1CNC1CCCCNC1=O (configuration not stated) | 5.42
Cc1cc(N2CCC(O)CC2)nc(C2CCCN2C)n1 (configuration not stated) | 9.6

SMILES | INHIBITION [%]
COc1cccc(CC2CN(C3CCC3)CCO2)c1 (configuration not stated) | 25.8
c1cnc(-c2nn3c(CN4CCOCC4)nnc3s2)cn1 | 4.35
CCc1noc(C2CCCCN2C(=O)c2sccc2C)n1 (configuration not stated) | 40.8
COc1ncccc1CN1C[C@@H]2COC[C@]2(CNC(=O)c2ccno2)C1 | 29
CCc1nn(C)c(Cl)c1CN(CC)Cc1cnn(CC)c1 | -21.9
CNc1snc(C)c1C(=O)N1CCCC(n2cccn2)C1 (configuration not stated) | 46.2
NC(=O)C1CCN(C(=O)c2cccn2Cc2cccs2)C1 (configuration not stated) | 11.6
Oc1cccc(CN2CCN(C3CCc4ccccc4C3)CC2)c1 (configuration not stated) | 54.8
CCCc1nc2c(c(C)c(C)n2Cc2ccccn2)c(N)c1CC | 68.1
Fc1ccc(CN2CCC(c3n[nH]c4ncccc34)CC2)cc1F | 3.45
COc1cc2c(cc1CN1CCc3sccc3C1C)OCCO2 (configuration not stated) | 40.6
O=S(=O)(c1cc(F)ccc1N1CC(n2cccn2)C1)C(F)(F)F | 26.8
CCCc1cc(C(=O)N2C[C@H]3CCC[C@@]3(CO)C2)[nH]n1 | 21.9
COCCn1cc2c(n1)C(CNC(=O)c1cc(C)[nH]c1C)OCC2 (configuration not stated) | 23.6
Cn1ncc2c(N3CCN(C(=O)c4ccsc4)CC3)ncnc21 | 21.6
CC(=O)N1CCOC2(CCCN(Cc3ccc(Cl)c(C(F)(F)F)c3)C2)C1 (configuration not stated) | 30.3
CC(=O)N1CCC(Cc2cncc(-c3c(C)n[nH]c3C)n2)C1 (configuration not stated) | 28
CCCC(=O)N(CCCN1CCOCC1)c1nc2c(F)cccc2s1 | 32.1
Cc1nn(-c2ncccn2)c2c1C(c1cnn(C)c1C)SCC(=O)N2 (configuration not stated) | 27.6
Cc1noc(C)c1CN1CCc2cnn(C)c2C1COCC1CC1 (configuration not stated) | 23.3
COC(=O)c1sc2cccc(F)c2c1CNC(=O)C1CCCO1 (configuration not stated) | -1.37
Cn1c(C2CCCCN2C(=O)CN2CCCC2=O)nc2ccccc21 (configuration not stated) | 61.5
Cn1nc(C2CCCN(Cc3ccc(F)cc3)C2)c2nccnc21 (configuration not stated) | 43.6

SMILES | INHIBITION [%]
O=C(c1ccc(Cl)cc1F)N1CCC(Cn2cc(CO)nn2)CC1 | 6.67
CCC(=O)Nc1cc(Br)cnc1OCC(F)(F)F | 67.1
Cc1ccc(Nc2nccc(C3CN(CC(N)=O)C3)n2)nc1 | 46.6
Cc1ccccc1NC(=O)c1cncc(C2CCNCC2)n1 | -20.6
Cc1csc(C2CCCCN2C(=O)c2c[nH]c(C)n2)n1 (configuration not stated) | 1.75
O=C(NCc1ccc2nonc2c1)C1CCN(C(=O)C2CCC2)CC1 | -119
CC(C)CN1CCC2(COCc3cnc(-c4ccccc4)nc32)C1 (configuration not stated) | 69.3
CN1CCC2(CC1)CC(NC(=O)c1csnn1)c1ccccc1O2 (configuration not stated) | 59.3
COc1cc(CNC(=O)c2c(C)noc2C)ccn1 | 32.15
CCOC(=O)N1CCC(OC)c2ccccc2N(CC(=O)NC)C(=O)C1 (configuration not stated) | 42.7
COc1ccc(CN2C[C@H]3CN(c4ccsc4)C(=O)[C@H]3C2)cc1 | 50
Cc1nc(C(=O)N2CCCC(c3cccc(-n4ccnc4)n3)C2)co1 (configuration not stated) | 29.6
CC(=O)N1CCC2(CCCN(C(=O)c3ccc(Cl)c(C(F)(F)F)c3)C2)C1 (configuration not stated) | 28.7
CCOC(=O)c1n[nH]cc1-c1cncn1CCn1nc(C)c(Cl)c1C | -39.4
CN(Cc1ccc(Cl)s1)C(=O)COc1cccc(C(N)=O)c1 | -19
CC(C)c1nccn1C1CCCN(C(=O)c2cc(C3CC3)on2)C1 (configuration not stated) | 48.4
COc1ccc(C)cc1NC(=O)Nc1cnc(N2CCCC2)nc1 | 45.5
Cc1noc(C2CCC3(CCN(C(=O)c4cnn(C)c4)CC3)O2)n1 (configuration not stated) | 44.1
O=C(c1ccc(=O)[nH]n1)N1CCCC1C1CCCC1 (configuration not stated) | 18
CCN(CC)C(CNC(=O)c1ccnc(N(C)C)c1)c1ccsc1 (configuration not stated) | 13.3
Cc1cc(NC2CCc3ncnn3C2)n2ncnc2n1 (configuration not stated) | 57.7

From ChEMBL document CHEMBL4513216, “Probing the Open Global Health Chemical Diversity Library for Multistage-Active Starting Points for Next-Generation Antimalarials” (ACS Infect Dis, 2020)
